Laboratory results from the supplement of paper PMC7695840.
Where a name gives a salt, the structure may show the parent alone.

Tests used:
[1] = test system: Staphylococcus aureus MW2 delta-mecA (mecA-); assay: normalized GFP fluorescence (growth of mecA- strain) (fraction of control range); higher = more growth of mecA- strain; settings: compound concentration: 150 uM; cefoxitin: subinhibitory; fluorescent label: GFP
How it was run: (§1)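 Pre-induced S. aureus MW2 cells with the gene (DsRed) and without it (GFP) were mixed 1:1 in LB holding a subinhibitory antibiotic dose set daily and grown on 150 μM compound (1.5% DMSO) in 1536-well plates, single replicate, for 20 h at 37 °C. DsRed (540/590) and GFP (485/520) readings were scaled per plate between single-strain control medians. Plates with high untreated ratios and rows with DsRed/GFP >10 were excluded.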

[2] = test system: Staphylococcus aureus MW2 (mecA+); assay: normalized DsRed fluorescence (growth of mecA+ strain) (fraction of control range); higher = more growth of mecA+ strain; settings: compound concentration: 150 uM; cefoxitin: subinhibitory; fluorescent label: DsRed
How it was run: as §1

Compound	normalized GFP fluorescence [1]	normalized DsRed fluorescence [2]
CC(C)NCC(O)c1ccc(NS(C)(=O)=O)cc1 (stereo not given)	0.417	0.703
CC(C)N1CCN(c2ccc(OCC3COC(Cn4cncn4)(c4ccc(Cl)cc4Cl)O3)cc2)CC1 (stereo not given)	0.199	0.734
Cc1cccc(C)c1NC(=O)C(C)N (stereo not given)	0.842	0.486
C[n+]1ccccc1C=NO	0.166	0.637
CNS(=O)(=O)Cc1ccc2[nH]cc(CCN(C)C)c2c1	0.345	0.758
CCCc1cc(=O)[nH]c(=S)[nH]1	0.668	0.582
Cn1c(=O)c2c(ncn2CC2OCCO2)n(C)c1=O	0.29	1.05
Cc1cn([C@H]2C=C[C@@H](CO)O2)c(=O)[nH]c1=O	0.779	0.601
CN1CCC(=C2c3ccccc3CCc3sccc32)CC1 [Pizotifen malate]	0.00361	1.4
CCOC(=O)[C@H](CCc1ccccc1)N[C@H]1CCCN2CCC[C@@H](C(=O)O)N2C1=O [Cilazapril monohydrate (Inhibace)]	0.646	0.59
NC[C@H]1CC[C@H](C(=O)O)CC1	0.867	0.725
CC(CCc1ccccc1)NCC(O)c1ccc(O)c(C(N)=O)c1 (stereo not given)	0.745	0.7
CCN1CCC[C@H]1CNC(=O)c1cc(S(N)(=O)=O)ccc1OC [Levosulpiride (Levogastrol)]	0.447	0.695
CN(Cc1cc(Br)cc(Br)c1N)C1CCCCC1	0.459	0.919
CCCc1nc(C)c2c(O)nc(-c3cc(S(=O)(=O)N4CCN(CC)CC4)ccc3OCC)nn12	0.68	0.461
Cc1cc2nc3c(=O)[nH]c(=O)nc-3n(CC(O)C(O)C(O)COP(=O)(O)O)c2cc1C (stereo not given)	0.933	0.535
CC(C)C(=O)Nc1ccc([N+](=O)[O-])c(C(F)(F)F)c1	0.121	1.4
CCCc1nn(C)c2c(=O)[nH]c(-c3cc(S(=O)(=O)N4CCN(C)CC4)ccc3OCC)nc12	0.331	0.655
CC(=O)OCC(=O)[C@@]12OC3(CCCC3)O[C@@H]1C[C@H]1[C@@H]3CCC4=CC(=O)C=C[C@]4(C)[C@@]3(F)[C@@H](O)C[C@@]12C	0.197	0.883
Cc1cccc(C)c1NC(=O)C1CCCCN1C (stereo not given)	0.677	0.7

Compound	normalized GFP fluorescence [1]	normalized DsRed fluorescence [2]
CCC1(c2ccccc2)C(=O)NCNC1=O	0.33	0.811
CCC1(C)CC(=O)NC1=O (stereo not given)	0.678	0.691
CC(=O)N(CC(O)CO)c1c(I)c(C(=O)NCC(O)CO)c(I)c(C(=O)NCC(O)CO)c1I (stereo not given)	0.415	0.849
COCCCC/C(=N\OCCN)c1ccc(C(F)(F)F)cc1	0.551	0.562
NCC[C@H](O)C(=O)N[C@@H]1C[C@H](N)[C@@H](O[C@H]2O[C@H](CN)[C@@H](O)[C@H](O)[C@H]2O)[C@H](O)[C@H]1O[C@H]1O[C@H](CO)[C@@H](O)[C@H](N)[C@H]1O [Amikacin hydrate]	0.412	0.639
CCOC(=O)C(C)(C)Oc1ccc(Cl)cc1	0.258	0.633
CC(C)Cc1ccc([C@H](C)C(=O)O)cc1	0.21	0.388
CN1CCCCC1CCN1c2ccccc2Sc2ccc([S+](C)[O-])cc21 (stereo not given)	0.265	1.16
Cc1cnc(NC(=O)C2=C(O)c3ccccc3S(=O)(=O)N2C)s1	0.204	0.469
CCOC(=O)C1=C[C@]2(CC)CCCN3CCc4c(n1c1ccccc41)[C@@H]32	0.593	0.554
CCOc1cc2ncc(C#N)c(Nc3ccc(OCc4ccccn4)c(Cl)c3)c2cc1NC(=O)/C=C/CN(C)C [Neratinib (HKI-272)]	0.0386	0.921
O=c1[nH]cnc2c1ncn2[C@@H]1O[C@H](CO)[C@@H](O)[C@H]1O [Inosine]	0.197	0.97
CN(C)[C@@H](CCOc1cccc2ccccc12)c1ccccc1 [Dapoxetine hydrochloride (Priligy)]	-0.00645	1.15
COc1ccc(C[C@@H]2c3cc(OC)c(OC)cc3CC[N@+]2(C)CCC(=O)OCCCCCOC(=O)CC[N@@+]2(C)CCc3cc(OC)c(OC)cc3[C@H]2Cc2ccc(OC)c(OC)c2)cc1OC [Cisatracurium besylate (Nimbex)]	0.62	0.713
CCCCc1nc(Cl)c(CO)n1Cc1ccc(-c2ccccc2-c2nnn[nH]2)cc1	0.297	0.864
COC(=O)C1=C(C)NC(C)=C(C(=O)OCCN2CCN(C(c3ccccc3)c3ccccc3)CC2)C1c1cccc([N+](=O)[O-])c1 (stereo not given)	0.002	0.944
CC(C)[N+](C)(CCOC(=O)C1c2ccccc2Oc2ccccc21)C(C)C	0.295	0.691
Cc1ccc(NC(=O)c2ccc(CN3CCN(C)CC3)cc2)cc1Nc1nccc(-c2cccnc2)n1 [Imatinib Mesylate]	0.184	0.918
OC[C@@H](O)[C@@H](O)[C@H](O)[C@@H](O)CO [Sorbitol (Glucitol)]	0.227	1.15
CCN[C@H]1CN(CCCOC)S(=O)(=O)c2sc(S(N)(=O)=O)cc21	0.268	0.875
